Laboratory results: PubChem BioAssay (Tox21)
A number with no mark means an inactive call. Results filed as inconclusive are left out. Entries that show only a call come without a potency. The source made the active and inactive calls. Unless noted, the call rests on the fitted dose curve.

Test: qHTS assay to identify small molecule agonists of H2AX - cell viability counter screen (AID 1224847); further: nearly all actives have a fitted effect of over 30% in size; further: potency means the concentration at half of the fitted maximal effect; on activity change, negative = cytotoxicity: top concentration of the series differs between compounds
Settings: CHO-K1 viability, CellTiter-Glo luminescence, 3 h; series mostly up to 154 µM
In short: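 Quantitative HTS viability measurement: CHO-K1 wild-type cells in serum (10% FBS) medium, short 3 hr drug exposure at 37C with 0.76% DMSO, CellTiter-Glo luminescent detection.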

Row | Structure (SMILES) | Potency | activity change, negative = cytotoxicity
1 | O=C1c2ccccc2C(=O)C1c1ccc2cc(S(=O)(=O)O)cc(S(=O)(=O)O)c2n1 | inactive | –
2 | CCCCCCCCCCCCN1CCOCC1 | inactive | –
3 | CC(=O)c1ccc(Cl)c(Cl)c1Cl | inactive | –
4 | CC(C(=O)O)c1ccc(/C=C2\CCCCC2=O)cc1 (configuration not stated) | inactive | –
5 | COC=O | – | -3.81% [at 14 µM]
6 | Cc1c(N=C=O)cccc1N=C=O | inactive | –
7 | CC(=O)c1cccnc1 | inactive | –
8 | O=[N+]([O-])c1ccc(Cl)cc1Cl | inactive | –
9 | CCCCCCCCNC | inactive | –
10 | C=C(C)C(=O)OCCCCCCCCCCOC(=O)C(=C)C | inactive | –
11 | Cc1cc(C)c(C)c(O)c1 | inactive | –
12 | CCC(=O)O[C@]1(C(=O)COC)[C@@H](C)C[C@H]2[C@@H]3CCC4=CC(=O)C=C[C@]4(C)C3(F)[C@@H](O)C[C@@]21C (some centres not stated) | inactive | –
13 | CCN(CC)CC(=O)OCC(=O)[C@@]1(O)CC[C@H]2[C@@H]3CCC4=CC(=O)CC[C@]4(C)[C@H]3[C@@H](O)C[C@@]21C | inactive | –
14 | CC1=C(C)C(=O)C(CCCCC#CCCCC#CCO)=C(C)C1=O | 49.2 µM (active) | –
15 | C=CC(=O)OCCCCCCCCCC | inactive | –
16 | O=C(Cl)c1ccc(F)c(Cl)c1 | inactive | –
17 | O=C(NC1CCN(CCc2c[nH]c3ccccc23)CC1)c1ccccc1 | inactive | –
18 | CCOc1ccccc1O | inactive | –
19 | CCN(CCCCOC(=O)c1ccc(OC)c(OC)c1)C(C)Cc1ccc(OC)cc1 (configuration not stated) | inactive | –

Row | Structure (SMILES) | Potency | activity change, negative = cytotoxicity
20 | CC1(C)CC(O)CC(C)(C)N1[O] | inactive | –
21 | CC(=O)S[C@H](C(=O)N[C@H]1Cc2ccccc2[C@H]2CCC[C@@H](C(=O)O)N2C1=O)C(C)C | inactive | –
22 | Cc1c(Cl)cccc1Nc1ccccc1C(=O)O | inactive | –
23 | COC(=O)c1cc(Cl)ccc1[N+](=O)[O-] | inactive | –
24 | O=C(Nc1ccc2c(c1)Cc1ccccc1-2)C(F)(F)F | inactive | –
25 | O=C(OCCCCCOC(=O)c1ccccc1)c1ccccc1 | inactive | –
26 | O=C1OC(=O)C2CC=CCC12 (configuration not stated) | inactive | –
27 | O=C1C=CCCC1 | inactive | –
28 | O=C(O)CNc1ccccc1 | inactive | –
29 | O=C(O)c1cccnc1Nc1cccc(C(F)(F)F)c1 | inactive | –
30 | O=Cc1ccc([N+](=O)[O-])cc1 | inactive | –
31 | O=C(O)c1cccc(C(=O)O)c1C(=O)O | inactive | –
32 | O=C(Nc1ccccc1)c1cc([N+](=O)[O-])ccc1Cl | inactive | –
33 | C/C=C1\[C@H]2C=C(C)C[C@]1(N)c1ccc(=O)[nH]c1C2 | inactive | –
34 | FC(F)(Cl)C(F)(Cl)Cl | inactive | –
35 | CC(CC(C#N)(c1ccccc1)C(C)C)N(C)C (configuration not stated) | inactive | –
36 | CO[C@@H]1COCC[C@@H]1N[C@@H]1CC[C@@](C(=O)N2CCc3ncc(C(F)(F)F)cc3C2)(C(C)C)C1 | inactive | –
37 | CC[C@H](NC(C)C)[C@H](O)c1ccc(O)c2[nH]c(=O)ccc12 | inactive | –

Test: qHTS assay to identify small molecule antagonists of the estrogen related receptor (ERR) signaling pathway from Tox21 library (AID 1224848; active means well fitted inhibition curve with a large enough effect in the repeat runs; further: nearly all actives have a fitted effect of over 50% in size; further: potency means the concentration at half of the fitted maximal effect)
Settings: ERR reporter cell line, luciferase antagonist mode, 18 h; series mostly up to 92.4 µM
In short: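 Quantitative high-throughput format: ERR reporter cells (2,000/well) pre-incubated 6 h, treated 18 h at 37 C with compounds in DMSO alongside positive and negative controls, then read by ONE-Glo luminescence.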

Row | Structure (SMILES) | activity, negative = inhibition | Potency
38 | COC=O | 14% [at 8.39 µM] | –
39 | CC(=O)c1cccnc1 | – | inactive
40 | C=C(C)C(=O)OCCCCCCCCCCOC(=O)C(=C)C | – | inactive
41 | CCC(=O)O[C@]1(C(=O)COC)[C@@H](C)C[C@H]2[C@@H]3CCC4=CC(=O)C=C[C@]4(C)C3(F)[C@@H](O)C[C@@]21C (some centres not stated) | – | inactive
42 | C=CC(=O)OCCCCCCCCCC | – | inactive
43 | O=C(Cl)c1ccc(F)c(Cl)c1 | – | inactive
44 | CC(=O)S[C@H](C(=O)N[C@H]1Cc2ccccc2[C@H]2CCC[C@@H](C(=O)O)N2C1=O)C(C)C | – | inactive
45 | O=C(OCCCCCOC(=O)c1ccccc1)c1ccccc1 | – | inactive
46 | O=C(O)CNc1ccccc1 | – | inactive
47 | O=C(Nc1ccccc1)c1cc([N+](=O)[O-])ccc1Cl | – | 54.5 µM (active)

Test: qHTS assay to identify small molecule agonists of the estrogen related receptor (ERR) signaling pathway from Tox21 library (AID 1224849); further: nearly all actives have a fitted effect of over 15% in size
Settings: ERR reporter cell line, ONE-Glo luciferase, 18 h; at 92.4 µM (top of the series) unless noted
In short: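 Luminescence readout (ONE-Glo, 30 min RT) after 18 h compound exposure at 37 C of NTP-supplied ERR reporter cells; cells were plated 6 h before compound addition by pin tool.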

Row | Structure (SMILES) | activity change, positive = activation
48 | O=C1c2ccccc2C(=O)C1c1ccc2cc(S(=O)(=O)O)cc(S(=O)(=O)O)c2n1 | 54.8% (active)
49 | CCCCCCCCCCCCN1CCOCC1 | -8.24%
50 | COC=O | 6.68% [at 8.39 µM]
51 | CC(=O)c1cccnc1 | 4.95%
52 | C=C(C)C(=O)OCCCCCCCCCCOC(=O)C(=C)C | 1.48%
53 | Cc1cc(C)c(C)c(O)c1 | 1.16%
54 | CCC(=O)O[C@]1(C(=O)COC)[C@@H](C)C[C@H]2[C@@H]3CCC4=CC(=O)C=C[C@]4(C)C3(F)[C@@H](O)C[C@@]21C (some centres not stated) | -12.4% [at 42.5 µM]
55 | CC1=C(C)C(=O)C(CCCCC#CCCCC#CCO)=C(C)C1=O | -50.9% [at 42.5 µM]
56 | C=CC(=O)OCCCCCCCCCC | 2.6%
57 | O=C(Cl)c1ccc(F)c(Cl)c1 | -7.97%
58 | CCN(CCCCOC(=O)c1ccc(OC)c(OC)c1)C(C)Cc1ccc(OC)cc1 (configuration not stated) | -16.6% [at 42.5 µM]
59 | Cc1nc2sccn2c(=O)c1CCN1CCC(=C(c2ccc(F)cc2)c2ccc(F)cc2)CC1 | -44.9% [at 42.5 µM]
60 | CC(=O)S[C@H](C(=O)N[C@H]1Cc2ccccc2[C@H]2CCC[C@@H](C(=O)O)N2C1=O)C(C)C | 1.31%
61 | O=C(OCCCCCOC(=O)c1ccccc1)c1ccccc1 | 7.15%
62 | O=C(O)CNc1ccccc1 | 8.78%
63 | O=C(O)c1cccnc1Nc1cccc(C(F)(F)F)c1 | -25.2% [at 42.5 µM]
64 | O=Cc1ccc([N+](=O)[O-])cc1 | 51.8% (active)
65 | O=C(Nc1ccccc1)c1cc([N+](=O)[O-])ccc1Cl | -35.1%
66 | CC(CC(C#N)(c1ccccc1)C(C)C)N(C)C (configuration not stated) | 2.64% [at 42.5 µM]
67 | CC[C@H](NC(C)C)[C@H](O)c1ccc(O)c2[nH]c(=O)ccc12 | 4.6% [at 42.5 µM]
